Test [1] is described as follows: NCI Yeast Anticancer Drug Screen. Data for the rad50 strain (AID 155).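 Also: 0% = growth of vehicle-only cultures of the same strain.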 To be noted: S. cerevisiae rad50 strain growth inhibition, stronger effect = higher value. In short, it runs like this: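 Genetically altered yeast (DNA repair pathway); compound treatment; growth inhibition vs vehicle ctrl.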
Test [2] can be described thus: NCI Yeast Anticancer Drug Screen. Data for the mec2-1 strain (AID 157). To be noted: S. cerevisiae mec2-1 strain, stronger effect = higher value. In short, it runs like this: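 Readout is yeast growth inhibition, normalised to vehicle-treated controls, in the mec2-1 strain exposed to compound.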
A short description of test [3]: NCI Yeast Anticancer Drug Screen. Data for the sgs1 mgt1 strain (AID 161).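 Also: 0% = growth of cultures given vehicle only.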 Conditions: S. cerevisiae sgs1 mgt1 strain, stronger effect = higher value. Summed up:
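Yeast cells carrying a defined DNA-repair defect were exposed to test compounds. Growth inhibition was measured relative to vehicle-treated controls.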

The nature of test [4]: NCI Yeast Anticancer Drug Screen. Data for the cln2 rad14 strain (AID 165).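 Also: 0% = growth equal to vehicle treated cultures.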 To be noted: S. cerevisiae cln2 rad14 strain, stronger effect = higher value. In short, it runs like this: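 Relative to vehicle controls, growth inhibition of compound-treated cln2 rad14 yeast was recorded.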
Test [5] is described as follows: NCI Yeast Anticancer Drug Screen. Data for the bub3 strain (AID 167). To be noted: S. cerevisiae bub3 mutant strain, stronger effect = higher value. In short, it runs like this: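 Yeast carrying a defined mutation is treated with each compound, and growth is compared with that of vehicle-exposed cells to give inhibition.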
Test [6] is described as follows: NCI Yeast Anticancer Drug Screen. Data for the mlh1 rad18 strain (AID 175). To be noted: S. cerevisiae mlh1 rad18 strain growth inhibition, stronger effect = higher value. Summed up: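 Test agents were incubated with a yeast strain of defined genotype (DNA damage repair defect). Inhibition of growth was derived by comparison with vehicle-exposed cultures.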
[7] abbreviates: at 5.0 µM (retest, dose inferred, filed as 0.5).
[8] abbreviates: at 50.0 µM (retest, dose inferred, filed as 5.0).

Several values for one entry are separate records, joined by “and”; a condition that tells them apart may be missing. Identical values can stand only once. This is part of a sample that, as a whole, favours compounds with a hit. Of some 79,000 tested, about 15% had one in any assay. Some compounds were tested as several samples or in several runs, with calls that do not always agree. Activity calls are given as the source filed them. Rule as the data show it: active = growth inhibition above about 70%; inactive = the rest. Where a SMILES comes first, the peptide text is derived from it. [ ]: non-standard residue; d: D form. ξ: configuration not given here. ξV = CC(C)C(N)C(=O)O

Regarding `CC(C)C(NC(=O)CN)C(=O)O` (centres undefined) (H-Gly-[ξV]-OH), the growth inhibition is -165% (inactive) in test [1] (setting [7]); -152% (inactive) in test [1] (setting [8]); -7.85% (inactive) and -10.2% (inactive) and -15.5% (inactive) in test [1] (at 50.0 µM); -46% (inactive) in test [2] (setting [7]); -52% (inactive) in test [2] (setting [8]); 3.95% (inactive) and -7.6% (inactive) and -21.6% (inactive) in test [2] (at 50.0 µM). Also, the growth inhibition was -62% (inactive) in test [3] (setting [7]); -64% (inactive) in test [3] (setting [8]); -0.15% (inactive) and -21.6% (inactive) and -5.05% (inactive) in test [3] (at 50.0 µM); -59% (inactive) in test [4] (setting [7]); -60% (inactive) in test [4] (setting [8]); 35.5% (inactive) and 5.7% (inactive) and -2.4% (inactive) in test [4] (at 50.0 µM). The growth inhibition is -75% (inactive) in test [5] (setting [7]); -79% (inactive) in test [5] (setting [8]); -31.8% (inactive) and -8.25% (inactive) and -5.15% (inactive) in test [5] (at 50.0 µM); -146% (inactive) in test [6] (setting [7]); -116% (inactive) in test [6] (setting [8]); 16.8% (inactive) and -21.9% (inactive) and -0.65% (inactive) in test [6] (at 50.0 µM).
With `COC(O)C(=O)c1c2c(cc3c1CCC3)CCCC2` (centres undefined), the growth inhibition is 96% (active) in test [1] (setting [7]); 100% (active) in test [1] (setting [8]); 81.1% (active) in test [1] (at 50.0 µM); 98% (active) in test [2] (setting [7]); 99% (active) in test [2] (setting [8]); 88.4% (active) in test [2] (at 50.0 µM). For the same molecule, the growth inhibition was 98% (active) in test [3] (setting [7]); 99% (active) in test [3] (setting [8]); 89.1% (active) in test [3] (at 50.0 µM); 85% (active) in test [4] (setting [7]); 100% (active) in test [4] (setting [8]); 91.7% (active) in test [4] (at 50.0 µM). Besides, the growth inhibition was 99% (active) in test [5] (setting [7]); 100% (active) in test [5] (setting [8]); 90.5% (active) in test [5] (at 50.0 µM); 98% (active) in test [6] (setting [7]); 100% (active) in test [6] (setting [8]); 92.5% (active) in test [6] (at 50.0 µM).
Turning to `O=C1/C(=C\c2ccc([N+](=O)[O-])cc2)Sc2scc(-c3ccc(O)c(O)c3)[n+]21`, the growth inhibition was 6% (inactive) in test [1] (setting [7]); 93% (active) in test [1] (setting [8]); 83.2% (active) in test [1] (at 50.0 µM); -10% (inactive) in test [2] (setting [7]); 95% (active) in test [2] (setting [8]); 93.8% (active) in test [2] (at 50.0 µM). For the same molecule, the growth inhibition was 14% (inactive) in test [3] (setting [7]); 96% (active) in test [3] (setting [8]); 94.9% (active) in test [3] (at 50.0 µM); -4% (inactive) in test [4] (setting [7]); 93% (active) in test [4] (setting [8]); 71.1% (active) in test [4] (at 50.0 µM). For the same molecule, the growth inhibition in test [5] (setting [7]) was -19% (inactive); in test [5] (setting [8]) it was 98% (active); in test [5] (at 50.0 µM), 92.5% (active); in test [6] (setting [7]), 23% (inactive); in test [6] (setting [8]), 97% (active); in test [6] (at 50.0 µM), 90.8% (active).
For `Cc1nc2ccccc2cc1CCl`, the growth inhibition in test [1] (setting [7]) is -113% (inactive); in test [1] (setting [8]), 91% (active); in test [1] (at 50.0 µM) it was 82.5% (active); in test [2] (setting [7]) it was -44% (inactive); in test [2] (setting [8]) it was 46% (inactive); in test [2] (at 50.0 µM), 59.5% (inactive). Further, the growth inhibition in test [3] (setting [7]) was -51% (inactive); in test [3] (setting [8]), 91% (active); in test [3] (at 50.0 µM), 63.8% (inactive); in test [4] (setting [7]) it was -47% (inactive); in test [4] (setting [8]) it was 80% (active); in test [4] (at 50.0 µM), 70.3% (active). Further, the growth inhibition is -69% (inactive) in test [5] (setting [7]); 76% (active) in test [5] (setting [8]); 32.9% (inactive) in test [5] (at 50.0 µM); -122% (inactive) in test [6] (setting [7]); 90% (active) in test [6] (setting [8]); 69.8% (inactive) in test [6] (at 50.0 µM).
For the molecule `CC(C)C(NC(=O)C(N)CCC(=O)O)C(=O)O` (stereo not drawn) (H-Glu-Val-OH; configuration not given here), the growth inhibition is -3% (inactive) in test [1] (setting [7]); 2% (inactive) in test [1] (setting [8]); 15.7% (inactive) in test [1] (at 50.0 µM); -1% (inactive) in test [2] (setting [7]); 5% (inactive) in test [2] (setting [8]); 2.15% (inactive) in test [2] (at 50.0 µM). In addition, the growth inhibition is 0% (inactive) in test [3] (setting [7]); 1% (inactive) in test [3] (setting [8]); -9.35% (inactive) in test [3] (at 50.0 µM); 5% (inactive) in test [4] (setting [7]); 7% (inactive) in test [4] (setting [8]); 45% (inactive) in test [4] (at 50.0 µM). Moreover, the growth inhibition in test [5] (setting [7]) is -1% (inactive); in test [5] (setting [8]), 0% (inactive); in test [5] (at 50.0 µM), -8.25% (inactive); in test [6] (setting [7]), -3% (inactive); in test [6] (setting [8]), 4% (inactive); in test [6] (at 50.0 µM) it was 9.95% (inactive).
Regarding `NC1=C(Cl)C(=O)c2ccccc2C1=O`, the growth inhibition was 6% (inactive) and 9% (inactive) in test [1] (setting [7]); 97% (active) and 99% (active) in test [1] (setting [8]); 87.5% (active) and 98.2% (active) in test [1] (at 50.0 µM); 0% (inactive) and -30% (inactive) in test [2] (setting [7]); 93% (active) and 98% (active) in test [2] (setting [8]); 79.8% (active) and 93.6% (active) in test [2] (at 50.0 µM). For the same molecule, the growth inhibition in test [3] (setting [7]) was 7% (inactive) and 10% (inactive); in test [3] (setting [8]), 95% (active) and 97% (active); in test [3] (at 50.0 µM), 91.4% (active) and 97.8% (active); in test [4] (setting [7]), 15% (inactive) and 4% (inactive); in test [4] (setting [8]), 61% (inactive) and 97% (active); in test [4] (at 50.0 µM), 76.7% (active) and 78.8% (active). For the same molecule, the growth inhibition is 16% (inactive) and 7% (inactive) in test [5] (setting [7]); 97% (active) and 98% (active) in test [5] (setting [8]); 84.3% (active) and 95.5% (active) in test [5] (at 50.0 µM); 8% (inactive) and 7% (inactive) in test [6] (setting [7]); 96% (active) and 98% (active) in test [6] (setting [8]); 88.5% (active) and 95.5% (active) in test [6] (at 50.0 µM).
As to `[N-]=[N+]=NC(=O)Nc1cccc(C(F)(F)F)c1`, the growth inhibition in test [1] (setting [7]) is 8% (inactive); in test [1] (setting [8]) it was 99% (active); in test [1] (at 50.0 µM) it was 99% (active); in test [2] (setting [7]) it was -1% (inactive); in test [2] (setting [8]), 99% (active); in test [2] (at 50.0 µM), 99% (active). The growth inhibition is 2% (inactive) in test [3] (setting [7]); 99% (active) in test [3] (setting [8]); 98.5% (active) in test [3] (at 50.0 µM); -3% (inactive) in test [4] (setting [7]); 99% (active) in test [4] (setting [8]); 97.8% (active) in test [4] (at 50.0 µM). In addition, the growth inhibition was 14% (inactive) in test [5] (setting [7]); 98% (active) in test [5] (setting [8]); 98.5% (active) in test [5] (at 50.0 µM); 8% (inactive) in test [6] (setting [7]); 98% (active) in test [6] (setting [8]); 98.8% (active) in test [6] (at 50.0 µM).
On to `N#Cc1c(-c2ccccc2)cc(-c2ccccc2)n(C2OC(CO)C(O)C(O)C2O)c1=S` (centres undefined), for which the growth inhibition in test [1] (setting [7]) is -4% (inactive) and 0% (inactive); in test [1] (setting [8]), 4% (inactive) and -12% (inactive); in test [1] (at 50.0 µM) it was 93% (active) and 32.5% (inactive); in test [2] (setting [7]) it was -7% (inactive) and -4% (inactive); in test [2] (setting [8]), -19% (inactive) and -15% (inactive); in test [2] (at 50.0 µM), 40.9% (inactive) and -23.4% (inactive). Besides, the growth inhibition in test [3] (setting [7]) was -14% (inactive) and 4% (inactive); in test [3] (setting [8]) it was 10% (inactive) and 8% (inactive); in test [3] (at 50.0 µM), 4% (inactive) and -26.1% (inactive); in test [4] (setting [7]), 10% (inactive) and -1% (inactive); in test [4] (setting [8]) it was 22% (inactive) and 18% (inactive); in test [4] (at 50.0 µM) it was -35% (inactive) and -38.9% (inactive). Besides, the growth inhibition in test [5] (setting [7]) is -1% (inactive) and 10% (inactive); in test [5] (setting [8]), 11% (inactive) and 4% (inactive); in test [5] (at 50.0 µM) it was 53.6% (inactive) and -49.4% (inactive); in test [6] (setting [7]), 9% (inactive) and 1% (inactive); in test [6] (setting [8]), 8% (inactive) and -7% (inactive); in test [6] (at 50.0 µM), 60.5% (inactive) and 1% (inactive).

The record behind these values is PubChem BioAssay (NCI).
